# Reference: PubChem BioAssay AID720700 (The Scripps Research Institute Molecular Screening Center, 2013)
# About 3,100 (0.84%) of roughly 370,000 compounds were called active. No stated cut-off is given here; in the data, active means inhibition above about 9.5%; inactive means the rest. The full list was thinned out, with actives kept by preference.
# Target: 1-phosphatidylinositol 4,5-bisphosphate phosphodiesterase gamma-1 (Homo sapiens) (UniProt P19174)
# Assay: PLC-gamma1 enzyme inhibitors, primary screen, biochemical, fluorescence, purified enzyme (AID 720700)
# Settings: purified PLC-gamma1, fluorogenic substrate, at 12.2 µM, stronger effect = higher value
# Sequence of 1-phosphatidylinositol 4,5-bisphosphate phosphodiesterase gamma-1 (Homo sapiens) (P19174 whole entry, looked up): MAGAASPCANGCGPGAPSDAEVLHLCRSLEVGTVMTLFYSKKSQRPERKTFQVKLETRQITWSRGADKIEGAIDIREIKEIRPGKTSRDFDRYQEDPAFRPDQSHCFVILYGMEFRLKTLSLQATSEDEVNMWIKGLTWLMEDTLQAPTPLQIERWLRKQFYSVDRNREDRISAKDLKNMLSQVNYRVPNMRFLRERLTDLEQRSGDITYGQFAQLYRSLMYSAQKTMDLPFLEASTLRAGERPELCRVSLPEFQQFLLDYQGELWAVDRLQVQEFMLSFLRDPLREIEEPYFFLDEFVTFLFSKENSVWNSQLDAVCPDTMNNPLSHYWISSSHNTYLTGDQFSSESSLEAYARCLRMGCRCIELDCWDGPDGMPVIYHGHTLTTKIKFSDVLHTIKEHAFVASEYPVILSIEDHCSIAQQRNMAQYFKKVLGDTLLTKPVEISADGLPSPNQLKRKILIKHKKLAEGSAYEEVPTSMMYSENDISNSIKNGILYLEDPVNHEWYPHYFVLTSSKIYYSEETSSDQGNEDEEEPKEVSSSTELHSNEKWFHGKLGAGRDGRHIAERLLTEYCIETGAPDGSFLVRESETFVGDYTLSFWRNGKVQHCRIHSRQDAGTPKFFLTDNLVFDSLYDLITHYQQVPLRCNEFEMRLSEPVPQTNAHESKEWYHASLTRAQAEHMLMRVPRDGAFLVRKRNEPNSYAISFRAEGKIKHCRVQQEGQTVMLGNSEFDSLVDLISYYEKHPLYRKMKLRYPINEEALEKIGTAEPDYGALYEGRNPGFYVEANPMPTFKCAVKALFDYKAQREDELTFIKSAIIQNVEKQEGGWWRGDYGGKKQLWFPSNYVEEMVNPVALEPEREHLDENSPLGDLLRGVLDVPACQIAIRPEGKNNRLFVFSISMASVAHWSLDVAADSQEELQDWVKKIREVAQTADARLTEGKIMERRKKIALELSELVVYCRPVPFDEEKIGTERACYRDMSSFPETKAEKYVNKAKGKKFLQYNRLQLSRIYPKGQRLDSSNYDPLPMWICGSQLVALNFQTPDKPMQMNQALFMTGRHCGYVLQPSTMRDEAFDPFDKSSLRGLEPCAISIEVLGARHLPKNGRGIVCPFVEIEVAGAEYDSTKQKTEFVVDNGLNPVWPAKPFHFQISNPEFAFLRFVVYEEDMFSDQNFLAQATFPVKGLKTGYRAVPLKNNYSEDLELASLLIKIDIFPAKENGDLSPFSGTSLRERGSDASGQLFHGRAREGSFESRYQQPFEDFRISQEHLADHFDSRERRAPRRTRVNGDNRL
row,Compound,inhibition
1,O=c1c2ccccc2c(-c2ccccc2)nn1Cc1ccccc1,12.3% (active)
2,COC(=O)C1CN(Cc2cn(Cc3ccc(F)cc3)nn2)CCS(=O)(=O)N1Cc1ccc(Cl)cc1 (centres undefined),0.64% (inactive)
3,CCC(c1ccc(NC(=O)OC(C)(C)C)cc1)c1cc(OC)cc(OC)c1 (centres undefined),1.5% (inactive)
4,CCC(CO)Nc1cccc2c1S(=O)(=O)N(Cc1cn(Cc3ccccc3C(F)(F)F)nn1)Cc1ccccc1O2 (centres undefined),-5.47% (inactive)
5,COC(=O)N(C)C[C@@H]1OCc2cnnn2CCCC(=O)N([C@@H](C)CO)C[C@@H]1C,14.2% (active)
6,CCc1cc(C(=O)c2ccc(OC)cc2)c(NC(=O)CN2CCN(C)CC2)s1,-5.73% (inactive)
7,COc1cccc(CCNC(=O)COc2cccc3c2OC(C)(C)C3)c1,3.51% (inactive)
8,O=C(NNC(=O)C1C2CCC(C2)C1C(=O)O)c1ccc(Cl)cc1 (centres undefined),1.22% (inactive)
9,O=S1(=O)c2c(cccc2N2CC[C@H](O)C2)O[C@@H]2CCN1C2,-2.5% (inactive)
10,O=C1CCC2(CCC(c3ccc(Cl)cc3)CC2)N1CCO (centres undefined),1.68% (inactive)
11,Cc1cc(=O)[nH]c(SCC(=O)Nc2ccc(F)cc2F)n1,0.36% (inactive)
12,COC(=O)[C@]12C[C@H](CC(=O)NCc3ccccc3)C(=O)N(CCC3=CCCCC3)C1=C[C@H](C(C)C)O[C@@H]2C1CC1,4.87% (inactive)
13,Cc1cc(C)cc(NC(=O)N2CCC(N(C)CCC(C)C)CC2)c1,3.12% (inactive)
14,CN(C)/C=C(/C(=O)c1ccccc1Cl)S(C)(=O)=O,-0.96% (inactive)
15,COC(=O)C[C@@H]1CC[C@@H]2[C@H](COc3ccc(NC(=O)c4cccc(F)c4)cc3C(=O)N2C)O1,12.8% (active)
16,COC(CNC(=O)[C@H](Cc1ccccc1)NC1(C(=O)NC2CCCCC2)CCCCC1)OC,0.41% (inactive)
17,NC(=O)C1CCN(C(=O)c2ccc3c(=O)n(Cc4cccc(Br)c4)c(=S)[nH]c3c2)CC1,4.14% (inactive)
18,CN(C)Cc1cn(-c2ccc(-c3noc4c3C(=O)N(CC(=O)N3CCOCC3)CC4)cc2)nn1,-16.7% (inactive)
19,COC(=O)[C@]1(S(=O)(=O)c2ccccc2)C[C@@H]2ON=C(c3ccc(OC)cc3)[C@@H]2C1,-2.22% (inactive)
20,O=C(NC1CCCCN(Cc2cccc(C(F)(F)F)c2)C1=O)c1ccccc1I (centres undefined),-1.03% (inactive)
21,C=CCN(c1ccc(Cl)cc1)S(=O)(=O)c1cccc(C(=O)OCC(=O)N(C)C)c1,14% (active)
22,CN(C(=O)c1cccc(NC(=O)Cc2cccc([N+](=O)[O-])c2)c1)C1CCCCC1,8.53% (inactive)
23,CC[C@@H](CCC(=O)N(c1ccccc1)c1ccccc1)C1CC1,-1.13% (inactive)
24,CCOC(=O)C1CCN(C(=O)C(C)(C)NC(=O)Nc2ccccc2Cl)CC1,0.94% (inactive)
25,CC12c3ccccc3C(c3ccccc31)C1C(=O)N(Cc3cccnc3)C(=O)C12 (centres undefined),1.04% (inactive)
26,O=C(OCC(=O)N1CCN(c2ccccc2)CC1)c1ccc([N+](=O)[O-])s1,-1.31% (inactive)
27,O=C1N[C@@H](c2ccccc2)COC(=O)[C@H](Cc2ccc(F)cc2)C/C=C\C[C@@H]1CC(=O)N(CCO)Cc1ccccc1,9.59% (active)

row,Compound,inhibition
1,COc1ccc(C2C(C(C)=O)=C(O)C(=O)N2c2nccs2)cc1 (centres undefined),-25.2% (inactive)
2,O=C(CSc1nnc(-c2ccccc2)n1Cc1ccco1)Nc1ccccc1-c1ccccc1,8.54% (inactive)
3,O=C(NC1CCC1)c1ccc(C#Cc2cccc(F)c2)c[n+]1[O-],-0.74% (inactive)
4,O=C(CSc1nnc(-c2ccncc2)n1C1CCCCC1)Nc1ccccc1,10.2% (active)
5,CCN(CC)CCCNC(=O)c1ccc2c(=O)n(Cc3ccc4c(c3)OCO4)c(=S)[nH]c2c1,-2.49% (inactive)
6,Cc1cc(C(=O)NNC(=O)c2cccc(S(=O)(=O)N3CCOCC3)c2)c2ccccc2n1,1.34% (inactive)
7,COCc1cc(C(C)=O)ccc1OC,12.2% (active)
8,O=C(COc1ccc([N+](=O)[O-])cc1Cl)Nn1cnnc1,2.5% (inactive)
9,O=C(Nc1ccccc1)N1CCN(Cc2nc3ccccc3c(=O)[nH]2)CC1,-0.51% (inactive)
10,CC1(C)CC(=O)C=C(NC2CC(C)(C)NC(C)(C)C2)C1,9.6% (active)
11,CC(=O)N1CCCN(C2=Nc3ccccc3Sc3ccccc32)CC1,0.02% (inactive)
12,O=C1CCC(C(=O)OCC(=O)Nc2ccc(OC(F)F)cc2)=NN1,3.57% (inactive)
13,COc1ccc(C2Nc3ccccc3C(=O)N2Cc2cccs2)cc1COc1c(C)cccc1C (centres undefined),-106% (inactive)
14,COc1ccc(C=C2CCC3C(CCCC34OCCO4)C2=O)cc1 (centres undefined),3.51% (inactive)
15,CC1Oc2ccccc2N(Cc2cccnc2)C1=O (centres undefined),11% (active)
16,Cc1cccc(C)c1NC(=O)CN1C(=O)C(C)Oc2ccccc21 (centres undefined),1.55% (inactive)
17,Cc1cccc(NC(=O)N2CCCCCC2)c1C,0.02% (inactive)
18,C=C(C)C#CC(Cc1ccccc1)NCC1CC1 (centres undefined),0.45% (inactive)
19,FC(F)(F)c1cnc(Oc2ccccc2-c2nnc(-c3ccc(Cl)cc3)o2)c(Cl)c1,12.3% (active)
20,C[C@H]1[C@H](NC(=O)c2cccc(N(C)C)c2)CC[C@@]23CCCN2C(=O)CCC[C@@H]13,-87.5% (inactive)
21,O=C(CNCCO)NC12CC3CC(CC(C3)C1)C2,9.27% (inactive)
22,CCOc1ccccc1NC(=O)COc1ccc(S(=O)(=O)N2CCCC2)cc1,-0.48% (inactive)
23,COc1ccc(C(=O)CSc2nnc(-c3cnccn3)n2-c2ccc(C)cc2)cc1,-2.8% (inactive)
24,COc1ccc(C2CC=C(C(=O)O)C(c3ccccc3F)N2S(=O)(=O)c2ccc(C)cc2)cc1OC (centres undefined),-0.05% (inactive)
25,O=S1(=O)c2c(cccc2N2CCSCC2)Oc2ccccc2CN1Cc1cn(Cc2ccc(F)cc2)nn1,-5.24% (inactive)
26,C[C@H]1CCC/C=C/C(=O)c2c(O)cc(O)cc2CC(=O)O1,-3.4% (inactive)
27,COc1ccc(-n2c(SCC(=O)Nc3ccc4c(c3)OCCO4)nnc2-c2ccc(Cl)cc2)cc1,2.18% (inactive)
